Compound activity deposited in PubChem by Broad Institute.
Pf Dd2 inh – P. falciparum Dd2 growth inhibition; SYBR Green, 72 h; hits give low values; activity change, % at 10 µM; 2.3% of 94,000 active; AID 1159554; in the data active means activity change below about -80%; inconclusive means no clear call, values can overlap the other calls
T cruzi growth-1 – T. cruzi proliferation inhibition | inhibition, % at 8.34 µM | 5.9% of 77,000 active | T. cruzi beta-gal in NIH3T3, GalScreen luminescence, 90 h;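 active means mean inhibition above about 93%, with at least 55% of replicates each passing it, limit read from the data, passing the limit was not always enough; inconclusive means only one of those two conditions holds; inactive means neither condition holds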
C diff growth – C. difficile growth inhibition. AID 1259249. growth activity, negative = inhibition, % at 16 µg/mL (by protocol). 0.25% of 86,000 active. Clostridium difficile clinical isolate growth, OD600, 24 h; hits give low values;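 active means mean growth activity at or below -80% and every replicate also at or below -80%; inconclusive means mean at or below -80% but some replicate above -80%; inactive means mean growth activity above -80%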;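 further: 0% = DMSO wells and -100% = levofloxacin 16 µg/mL wells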
T cruzi growth-2 – Trypanosoma cruzi proliferation inhibition | shares compounds with T cruzi growth-1 | T. cruzi beta-gal in NIH3T3, GalScreen luminescence, 90 h | inhibition, % at 8.35 µM | 72% of 5,600 active | AID 651739;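 active means mean replicate inhibition above about 95% and at least 55% of replicates individually reaching it, limit read from the data; inconclusive means only one of the two criteria is met; inactive means neither criterion is met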
T cruzi growth-3 – Trypanosoma cruzi proliferation inhibition; AID 651740; inhibition, % at 2.09 µM; shares compounds with T cruzi growth-1; T. cruzi beta-gal in NIH3T3, GalScreen luminescence, 90 h; 21% of 5,600 active;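 active means mean inhibition above about 95%, with at least 55% of replicates also reaching it, limit read from the data; inconclusive means meets just one of the two conditions; inactive means meets neither condition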;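 further: plate controls were neutral control median for no effect and positive control median for full effect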
3T3 cytotox – cytotoxicity in mouse NIH/3T3 fibroblasts; shares compounds with T cruzi growth-1; NIH/3T3 viability, CellTiter-Glo ATP luminescence, 90 h; cytotoxicity (signal decrease), % at 8.35 µM; 14% of 5,600 active;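 active means mean signal decrease across replicates above about 35% based on untreated-well scatter, with enough replicates individually passing, limit read from the data; inconclusive means no rule stated though some were filed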;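 further: 0% = median of neutral control wells and 100% = median of positive control wells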
NIH3T3 tox 2 – kills mouse NIH/3T3 fibroblasts; shares compounds with T cruzi growth-1; NIH/3T3 viability, CellTiter-Glo ATP luminescence, 90 h; inhibition, % at 24.9 µM; 56% of 5,600 active;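 active means mean loss of cell viability signal at or above a set limit, and enough replicates individually reaching it; inconclusive means meets only the mean limit or only the replicate share; inactive means meets neither condition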;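 further: 0% = median of neutral control wells and 100% = median of positive control wells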
* hit, by the source's call; ? = inconclusive; · = not tested or not shown. Compounds with a hit are over-represented: about 6.7% of the library has one in this group of screens.

SMILES	Pf Dd2 inh	T cruzi growth-1	C diff growth	T cruzi growth-2	T cruzi growth-3	3T3 cytotox	NIH3T3 tox 2
CN(C)C(=O)c1cccc(-c2ccc([C@H]3[C@H](CO)N4CCCCN(Cc5cccnc5)C[C@@H]34)cc2)c1	11.8	100.7*	-10.0	107.3*	90.9	-4.8	-5.7
CCCN(C)C[C@@H]1Oc2ncc(Br)cc2C(=O)N([C@H](C)CO)C[C@@H]1C	-17.1	-18.8	8.9	·	·	·	·
C[C@H]1CN([C@@H](C)CO)C(=O)c2cccc(NC(=O)Nc3cccc4ccccc34)c2O[C@H]1CN(C)C(=O)Nc1ccccc1	-12.1	102.0*	-6.7	?	64.6	-16.7	7.5
CC(C)NC(=O)Nc1ccc2c(c1)C(=O)N([C@@H](C)CO)C[C@H](C)[C@H](CN(C)Cc1ccc(Cl)c(Cl)c1)OCCCC[C@@H](C)O2	·	·	-0.7	·	·	·	·
Cc1ccc(S(=O)(=O)N(C)C[C@H]2OCCCC[C@@H](C)Oc3ccc(NC(=O)NC4CCCCC4)cc3C(=O)N([C@@H](C)CO)C[C@@H]2C)cc1	?	83.3	-5.4	·	·	·	·
CN1c2ccc(-c3cccc(C#N)c3)cc2[C@@H]2[C@@H](CCN2C(=O)Cc2ccccn2)[C@@H]1CO	-49.8	105.7*	-19.9	101.7*	50.8	-10.8	36.3*
O=C(CN1CCOCC1)NCC[C@@H]1CC[C@H](NS(=O)(=O)c2ccc(F)cc2)[C@@H](CO)O1	16.0	3.2	·	·	·	·	·
C[C@@H]1CN([C@@H](C)CO)C(=O)c2cccc(NC(=O)Nc3ccc(F)cc3)c2O[C@@H]1CN(C)Cc1ccc(Oc2ccccc2)cc1	-36.4	110.6	·	·	·	·	·
C[C@H](CO)N1C[C@H](C)[C@H](CN(C)Cc2ccc3c(c2)OCO3)OCCCC[C@H](C)Oc2ccc(NC(=O)Nc3cccc4ccccc34)cc2C1=O	1.9	106.9*	·	104.0*	96.9*	22.5	45.0*
C[C@@H]1CCCCO[C@H](CN(C)Cc2ccc3c(c2)OCO3)[C@H](C)CN([C@H](C)CO)C(=O)c2cc(NC(=O)Nc3cccc4ccccc34)ccc2O1	-84.4*	135.5*	21.7	107.0*	117.8*	?	94.1*
C[C@H](CO)N1C[C@H](C)[C@H](CN(C)Cc2ccc(Oc3ccccc3)cc2)Oc2ncc(-c3cccnc3)cc2C1=O	-13.4	48.6	1.3	·	·	·	·
O=C(C[C@@H]1C[C@H]2c3cc(NC(=O)Cc4ccncc4)ccc3O[C@H]2[C@H](CO)O1)NCCN1CCCCC1	18.6	-35.5	-2.3	·	·	·	·
O=C(Cc1ccccc1)N1CC(=O)N2[C@H](CO)[C@@H](c3ccc(C4=CCCC4)cc3)[C@@H]2C1	-48.4	·	-2.9	·	·	·	·
O=C(C[C@H]1CC[C@H](NS(=O)(=O)c2ccc(F)cc2)[C@H](CO)O1)NCc1ccc(Cl)c(Cl)c1	3.3	-56.9	·	·	·	·	·
C[C@@H]1CN([C@H](C)CO)C(=O)c2cc(C#CC3CC3)cnc2O[C@@H]1CN(C)C(=O)CC1CC1	-7.0	33.9	10.0	·	·	·	·
C[C@@H]1CCCCO[C@H](CN(C)C(=O)Nc2cccc3ccccc23)[C@H](C)CN([C@H](C)CO)C(=O)c2cc(NS(=O)(=O)c3ccc(F)cc3)ccc2O1	-83.5*	105.0*	1.6	105.6*	73.4	9.0	5.5
O=C(c1ccc(F)cc1)N1CC(=O)N2[C@H](C1)[C@H](c1ccc(C#Cc3ccc(F)cc3)cc1)[C@@H]2CO	-13.1	·	-0.7	·	·	·	·
COCC(=O)N1CC[C@@H]2[C@H]1c1cc(-c3cccc(F)c3)ccc1N(C)[C@@H]2CO	15.2	102.7*	-4.4	103.1*	33.9	7.1	10.6
CCCN1C[C@H](C)[C@H](OC)CN(C)C(=O)c2ccc(NC(=O)c3cccc(F)c3)cc2OC[C@H]1C	-34.9	51.1	·	·	·	·	·
CCCC#Cc1ccc([C@@H]2[C@@H](C#N)N(S(=O)(=O)c3cccc(F)c3)[C@H]2CO)cc1	-72.0	88.0	-14.6	·	·	·	·
C[C@H](CO)N1C[C@H](C)[C@H](CN(C)C(=O)c2ccccc2)OCCCC[C@H](C)Oc2ccc(NC(=O)CCCCCC(=O)Nc3ccccc3N)cc2C1=O	-29.2	100.5*	-1.0	108.0*	?	-7.3	-39.2
CN1[C@@H]2c3ccc(-c4cccc(F)c4)c(=O)n3C[C@@H]2[C@@H](CO)[C@@H]1C(=O)NCc1ccccn1	·	76.8	-4.7	·	·	·	·
CCCNC(=O)N(C)C[C@@H]1Oc2cc(C#CC3CC3)ccc2S(=O)(=O)N([C@H](C)CO)C[C@@H]1C	-47.9	39.4	-3.8	·	·	·	·
COc1ccc(-c2ccc([C@@H]3[C@@H](C#N)N(C(=O)CN(C)C)[C@@H]3CO)cc2)cc1	-30.6	108.5*	-5.6	76.6	3.0	28.4	21.6
COc1ccc2c3c(n(C)c2c1)[C@H](CO)NCC31CCN(Cc2ccccc2F)CC1	?	·	13.7	·	·	·	·
SMILES	Pf Dd2 inh	T cruzi growth-1	C diff growth	T cruzi growth-2	T cruzi growth-3	3T3 cytotox	NIH3T3 tox 2
C[C@H](CO)N1C[C@H](C)[C@H](CN(C)Cc2ccc(Cl)c(Cl)c2)OCc2cn(nn2)CCCC1=O	-24.3	82.4	·	·	·	·	·
C[C@@H]1CCCCO[C@H](CN(C)C(=O)c2ccccc2)[C@H](C)CN([C@@H](C)CO)C(=O)c2cc(NC(=O)CCCCCC(=O)Nc3ccccc3N)ccc2O1	-47.0	98.6*	-0.6	106.5*	102.8*	4.8	2.2
COc1ccc2c3c([nH]c2c1)[C@@H](CO)N(C(=O)c1ccccn1)CC31CN(S(C)(=O)=O)C1	48.8	·	-4.0	·	·	·	·
C[C@H](CO)N1C[C@H](C)[C@H](CN(C)Cc2ccc(C(=O)O)cc2)OCCCC[C@H](C)Oc2ccc(NS(=O)(=O)c3ccc(F)cc3)cc2C1=O	-0.3	-48.6	3.4	·	·	·	·
CO[C@H]1CN(C)C(=O)c2cc(NC(=O)C3CCCCC3)ccc2OC[C@@H](C)N(Cc2nccs2)C[C@H]1C	-33.0	12.6	-0.8	·	·	·	·
C[C@@H]1CCCCO[C@@H](CN(C)Cc2ccc3c(c2)OCO3)[C@H](C)CN([C@H](C)CO)C(=O)c2cc(NS(=O)(=O)c3ccc(F)cc3)ccc2O1	-55.0	83.0	·	·	·	·	·
CCC(=O)N1CC[C@@H]2[C@@H](CO)N(C)c3ccc(-c4ccccc4F)cc3[C@@H]21	20.7	89.2	8.7	·	·	·	·
Cc1cccc(S(=O)(=O)N2CCCCN3[C@@H](CO)[C@@H](c4ccc(C#C[C@H](C)O)cc4)[C@@H]3C2)c1	-69.9	48.3	-4.4	·	·	·	·
C[C@@H]1CN([C@@H](C)CO)C(=O)c2cccc(NC(=O)c3ccncc3)c2O[C@H]1CN(C)Cc1ccncc1	-4.8	61.1	-2.2	·	·	·	·
CN1c2ccc(-c3ccccc3)cc2[C@@H]2[C@@H](CCN2C(=O)Cc2ccccn2)[C@@H]1CO	-31.8	98.8*	-10.8	105.5*	57.6	-7.8	-5.6
